This is an account of results in PubChem BioAssay (EPA / NIEHS).

Activity calls are given as the source filed them. The calls were made as follows: active = hit-call score of the fitted dose curve at least 0.9, where 1 is the maximum; inactive = score below 0.9.

Assay [1] concerns the target Transcription factor E2F1 (Homo sapiens) (UniProt Q01094). Kind of assay: ATG_E2F_CIS: Attagene CIS-FACTORIAL HepG2 Assay for human E2F Transcription Factor 1 (AID 2282935). The settings on record: HepG2 Attagene cis-reporter, E2F reporter RNA transcripts; actives raise or lower the signal. The gist of the method: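 Total RNA from 24 h-treated, reporter-transfected HepG2 cells undergoes DNase I treatment, oligo(dT) reverse transcription, PCR and 6-FAM primer extension before capillary electrophoresis.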

Assay [2] is described as follows: ATG_E_Box_CIS: Attagene CIS-FACTORIAL HepG2 Assay for human Enhancer Box (E-box) (AID 2282936). Conditions: HepG2 E-box cis-reporter transcription, actives raise or lower the signal. Summed up:
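DMSO served as negative control and baseline for bidirectional fitting. Human hepatoma HepG2 cells, transiently transfected with cis-reporter constructs, were dosed 24 h; reporter mRNA read by RT-PCR and capillary electrophoresis.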

Assay [3] can be described thus: ATG_M_61_CIS: Attagene CIS-FACTORIAL HepG2 Assay for M61 Transcription Factor (Internal Marker) (AID 2282937). The settings on record: HepG2 Attagene CIS-FACTORIAL M61 internal marker reporter; actives raise or lower the signal. Summed up:
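HepG2 cells transiently transfected with cis-element-driven multiple reporter transcription units, dosed for 24 h. Reporter mRNA measured by RT-PCR, 6-FAM primer-extension labelling, HpaI digestion and capillary electrophoresis; bidirectional fit versus DMSO baseline.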

Assay [4] is described as follows: ATG_EGR_CIS: Attagene CIS-FACTORIAL HepG2 Assay for human Early Growth Response 1 (EGR1) (AID 2282938). The settings on record: HepG2 Attagene CIS-FACTORIAL EGR reporter mRNA; actives raise or lower the signal. The gist of the method:
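HepG2 cells transiently transfected with cis-promoter-driven multiplexed reporter transcription units; reporter mRNA measured 24 h after compound dosing by RT-PCR, 6-FAM primer extension, HpaI digestion and capillary electrophoresis. Bidirectional fit versus DMSO baseline.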

The nature of assay [5]: ATG_M_19_CIS: Attagene CIS-FACTORIAL HepG2 Assay for M19 Transcription Factor (Internal Marker) (AID 2282939). The settings on record: HepG2 Attagene CIS-FACTORIAL M19 internal marker reporter; actives raise or lower the signal. The gist of the method:
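Following a 24 h exposure, RNA from transfected HepG2 cells was reverse-transcribed, PCR-amplified with reporter-specific primers, end-labelled with 6-FAM and HpaI-digested before capillary separation. Values represent gain or loss versus DMSO.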

A short description of assay [6]: ATG_ERE_CIS: Attagene CIS-FACTORIAL HepG2 Assay for Estrogen Response Element (ERE) (AID 2282940). Conditions: HepG2 ERE cis-reporter, Attagene RNA transcript; actives raise or lower the signal. The gist of the method: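 HepG2, transient cis-reporter units, 24 h exposure. RNA isolated, oligo(dT) RT, reporter-specific PCR, FAM extension, HpaI cut, CE detection. Gain/loss-of-signal vs DMSO.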

Assay [7] in a line: ATG_Ets_CIS: Attagene CIS-FACTORIAL HepG2 Assay for human Erythroblast Transformation Specific (ETS) (AID 2282941). The settings on record: HepG2 ETS cis-reporter transcription, actives raise or lower the signal. The gist of the method: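 Human HepG2 hepatoma cells were transiently transfected with promoter-driven reporter constructs and treated for 24 hours. Reporter transcripts were quantified by RT-PCR with fluorescent primer extension; bidirectional curve fitting used DMSO as reference.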

Assay [8] concerns the target Hepatocyte nuclear factor 3-beta (Homo sapiens) (UniProt Q9Y261). The experiment in a line: ATG_FoxA2_CIS: Attagene CIS-FACTORIAL HepG2 Assay for human Forkhead box A2 (FOXA2) (AID 2282942). Conditions: HepG2 cis-reporter transcription factor activity, 24 h; actives raise or lower the signal. The gist of the method: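 HepG2 cells transiently transfected with multiple cis-regulated reporter transcription units, dosed for 24 h. Reporter mRNA measured by RT-PCR, 6-FAM labelling, HpaI digestion and capillary electrophoresis; bidirectional fitting against DMSO baseline.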

Assay [9] in a line: ATG_FoxO_CIS: Attagene CIS-FACTORIAL HepG2 Assay for human Forkhead box O (FoxO) (AID 2282943). The settings on record: HepG2 Attagene cis-reporter, FoxO element, mRNA; actives raise or lower the signal. Summed up: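 Human hepatoma HepG2 cells carry transiently introduced reporter transcription units controlled by cis promoter elements. Chemical treatment lasted 24 h, and mRNA signal was compared with DMSO.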

A short description of assay [10]: ATG_GATA_CIS: Attagene CIS-FACTORIAL HepG2 Assay for human GATA Binding Protein (AID 2282944). Conditions: HepG2 GATA cis-element reporter, Attagene multiplex mRNA; actives raise or lower the signal. The gist of the method:
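DMSO serves as negative control and baseline for bidirectional fitting of reporter mRNA changes. HepG2 cells bearing transiently transfected cis-promoter reporters were exposed 24 h; transcripts detected via RT-PCR and capillary electrophoresis.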

Hepatocyte nuclear factor 3-beta (Homo sapiens), sequence (Q9Y261 whole entry, looked up): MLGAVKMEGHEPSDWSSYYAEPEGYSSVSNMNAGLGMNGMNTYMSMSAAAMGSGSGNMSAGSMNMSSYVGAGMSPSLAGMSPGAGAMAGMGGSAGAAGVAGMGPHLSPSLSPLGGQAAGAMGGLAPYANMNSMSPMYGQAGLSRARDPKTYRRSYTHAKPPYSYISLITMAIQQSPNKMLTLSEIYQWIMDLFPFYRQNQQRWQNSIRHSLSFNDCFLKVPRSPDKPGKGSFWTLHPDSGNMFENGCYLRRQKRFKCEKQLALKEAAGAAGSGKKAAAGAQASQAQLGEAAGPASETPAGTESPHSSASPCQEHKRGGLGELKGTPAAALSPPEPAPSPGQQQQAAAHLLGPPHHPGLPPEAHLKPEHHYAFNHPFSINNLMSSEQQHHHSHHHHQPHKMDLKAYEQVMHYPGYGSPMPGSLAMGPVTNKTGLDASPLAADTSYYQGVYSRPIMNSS
Transcription factor E2F1 (Homo sapiens), sequence (Q01094 whole entry, looked up): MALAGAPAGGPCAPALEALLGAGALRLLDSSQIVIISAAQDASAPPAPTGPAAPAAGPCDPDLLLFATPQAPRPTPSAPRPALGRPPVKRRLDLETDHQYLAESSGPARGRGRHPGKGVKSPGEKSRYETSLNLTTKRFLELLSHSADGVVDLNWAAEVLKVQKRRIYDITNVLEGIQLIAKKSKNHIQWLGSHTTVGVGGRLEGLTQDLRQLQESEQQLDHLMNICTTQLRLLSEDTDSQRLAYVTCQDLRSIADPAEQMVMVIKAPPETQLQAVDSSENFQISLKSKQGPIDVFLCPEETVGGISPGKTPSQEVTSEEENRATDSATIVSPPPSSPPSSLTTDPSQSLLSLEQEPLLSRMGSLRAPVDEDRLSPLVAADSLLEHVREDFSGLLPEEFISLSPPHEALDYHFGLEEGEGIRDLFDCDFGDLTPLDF

With `CC(C)C(=O)OCC=Cc1ccccc1`, the result in assay [1], in [2], in assay [3], in [4], in assay [5] and in [6] was inactive. Moreover, the result in assay [7], in assay [8], in assay [9] and in [10] was inactive.
For `COc1ccc(OC)cc1`, the outcome in assay [1], in assay [2], in [3], in assay [4], in assay [5] and in assay [6] was inactive. The compound was classed as inactive in assay [7], in assay [8], in [9] and in assay [10].
For the compound `CC(C)(O)C(=O)c1ccc(OCCO)cc1`, the compound was classed as inactive in assay [1], in assay [2], in assay [3], in [4], in assay [5] and in assay [6]. Moreover, the call in [7], in assay [8], in assay [9] and in assay [10] was inactive.
As to `OCCCO`, the result in assay [1], in assay [2], in assay [3], in [4], in [5] and in [6] was inactive. Besides, the result in [7], in [8], in assay [9] and in [10] was inactive.
Take `CC(C)COC(=O)c1ccccc1O`: the compound was classed as inactive in [1], in assay [2], in assay [3], in assay [4], in assay [5] and in [6]. The compound was called inactive in assay [7], in [8], in assay [9] and in assay [10].
As usually defined, the AC50 is the midpoint of the concentration-response curve, whichever way the signal moves. Take `CC(C)Cc1ccc(C(C)C(=O)O)cc1` (stereo not given): the compound was classed as inactive in [1], in [2], in assay [3], in assay [4], in assay [5] and in assay [7]. In addition, the result in assay [8], in assay [9] and in assay [10] was inactive. In [6], the AC50 was 10.6 µM (active).
As for `C=CCOC(=O)/C=C\C(=O)OCC=C`, the outcome in [1], in assay [2], in [3], in assay [5], in [6] and in assay [8] was inactive. Besides, the result in assay [10] was inactive. In addition, the AC50 in [4] is 34.3 µM (active); in [7] it was 13.2 µM (active); in [9], 101 µM (active).
Take `CC(=O)CCC(=O)O`: the outcome in [1], in assay [2], in [3], in [4], in assay [5] and in [6] was inactive. For the same compound, the result in assay [7], in assay [8], in [9] and in [10] was inactive.
In the case of `COc1ccc(C(C)=O)cc1`, the result in assay [1], in [2], in assay [3], in assay [4], in [5] and in assay [6] was inactive. Besides, the call in assay [7], in [8], in assay [9] and in [10] was inactive.
On to `[Na+]`, for which the result in assay [1], in assay [2], in [3], in assay [4], in assay [5] and in assay [6] was inactive. In addition, the call in assay [7], in [8], in assay [9] and in assay [10] was inactive.
Consider `CC1=CCC(=C(C)C)CC1`, for which the call in assay [1], in assay [2], in assay [3], in assay [4], in assay [5] and in assay [7] was inactive. For the same compound, the outcome in assay [8], in assay [9] and in [10] was inactive. Also, in assay [6], the AC50 was 60 µM (active).
With `CC(=O)OCC=C(C)CCC=C(C)CCC=C(C)C`, the compound was called inactive in [1], in assay [2], in assay [3] and in [4]. Besides, the AC50 was 183 µM (active) in assay [5]; 25.1 µM (active) in assay [6]; 179 µM (active) in assay [7]; 146 µM (active) in assay [8]; 128 µM (active) in assay [9]; 167 µM (active) in [10].
`CCOC(=O)COC(=O)c1ccccc1C(=O)OCC`: the result in assay [1], in assay [2], in assay [3], in assay [4], in [5] and in [6] was inactive. Also, the result in assay [7], in assay [8], in assay [9] and in assay [10] was inactive.
In the case of `O=C(O)c1ccccc1O`, the call in assay [1], in assay [2], in [3], in assay [4], in [5] and in [6] was inactive. The compound was classed as inactive in [7], in assay [8], in assay [9] and in [10].
For `C/C=C(\C)C(=O)OC/C=C(\C)CCC=C(C)C`, the call in assay [1], in [2], in [3], in [4], in [5] and in [7] was inactive. For the same compound, the outcome in assay [8], in assay [9] and in assay [10] was inactive. In assay [6], the AC50 was 39 µM (active).
`C=CCOCC(O)CO` (stereo not given): the AC50 is 149 µM (active) in [1] and 164 µM (active) in [10]. The result in [2], in assay [3], in assay [4], in assay [5], in [6] and in assay [7] was inactive. For the same compound, the call in assay [8] and in assay [9] was inactive.
Take `CCCCN(CCO)CCO`: the result in assay [1], in assay [2], in [3], in [4], in assay [5] and in assay [6] was inactive. In addition, the outcome in [7], in assay [8], in [9] and in [10] was inactive.
`CCCCOCC(C)OCC(C)O` (stereo not given): the call in assay [1], in assay [2], in assay [3], in assay [4], in assay [5] and in assay [6] was inactive. For the same compound, the outcome in [7], in [8], in assay [9] and in assay [10] was inactive.
In the case of `CCC(C)(C)c1cc(O)c(C(C)(C)CC)cc1O`, the call in [1], in [2], in assay [3], in [5], in [6] and in [7] was inactive. Moreover, in assay [8], the call was inactive. Also, the figures for the AC50 in [4], in [9] and in assay [10] were 14.1 µM (active), 10.1 µM (active) and 27.2 µM (active), respectively.
For the compound `CC(C)C(=O)c1ccccc1`, the call in assay [1], in assay [2], in assay [3], in assay [4], in assay [5] and in assay [7] was inactive. The compound was classed as inactive in [8], in [9] and in assay [10]. In addition, in [6], the AC50 is 0.5 µM (active).
For the compound `O=C(O)c1ccc(C(=O)O)c(C(=O)O)c1`, the call in [1], in assay [2], in assay [3], in [4], in assay [5] and in [6] was inactive. Moreover, the compound was classed as inactive in [7], in assay [8], in [9] and in assay [10].
As to `CCCCCCCCOS(=O)(=O)O`, the compound was classed as inactive in [1], in assay [2], in [3], in assay [4], in assay [5] and in [7]. In addition, the compound was classed as inactive in assay [8], in assay [9] and in [10]. Moreover, in assay [6], the AC50 was 135 µM (active).
With `CCNC(=S)NCC`, the compound was called inactive in assay [1], in [2], in assay [3], in assay [4], in assay [5] and in assay [6]. Also, the compound was classed as inactive in assay [7], in assay [8], in [9] and in [10].
For the compound `CC(C)COC(=O)c1ccccc1`, the outcome in [1], in assay [2], in assay [3], in assay [4], in [5] and in assay [6] was inactive. In addition, the result in assay [7], in [8], in assay [9] and in assay [10] was inactive.
For the compound `[Cu+]`, the compound was classed as inactive in assay [1], in assay [2], in assay [3], in assay [4], in [5] and in [6]. Further, the result in [7], in [8], in assay [9] and in assay [10] was inactive.
In the case of `C=C1CC[C@H]2O[C@]2(C)CC[C@@H]2[C@@H]1CC2(C)C`, the result in [1], in [2], in [3], in assay [4], in assay [5] and in assay [6] was inactive. Further, the compound was classed as inactive in [7], in [8], in assay [9] and in assay [10].
